Bioassay records from PubChem.
Sm TGR block – qHTS Assay for the Inhibitors of Schistosoma Mansoni Peroxiredoxins | Potency, µM (highest dose often 114 µM), hits mostly inhibitors | hit rate 3% among 360,000 | purified TGR, DTNB reduction, TNB absorbance 405 nm | AID 485364, 2010; further: nearly all actives have a fitted effect of over 60% in size
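TGR 20 nM + NADPH 100 uM (dispensed conc.), cpd preinc 15 min RT; start with NADPH (500 uM addition) then DTNB (15 mM addition). Kinetic TNB absorbance, 405 nm filter. Four-parameter Hill fit across titration.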
Pf growth 48h – Primary qHTS for delayed death inhibitors of the malarial parasite plastid, 48 hour incubation | hit rate 5.9% among 310,000 | P. falciparum luciferase growth in erythrocytes, 48 h | Potency, µM (doses to about 28.7 µM), hits mostly inhibitors
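Compounds are pin-transferred into medium, infected erythrocytes (2% hematocrit, 0.1% parasitemia final) are added, and plates sit one parasite generation at 37 C in 5% CO2. Detection reagent is then added and luminescence measured.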
Pf growth 96h – Primary qHTS for delayed death inhibitors of the malarial parasite plastid, 96 hour incubation | hit rate 6.9% among 320,000 | AID 504834, 2011 | P. falciparum luciferase reporter growth, 96 h | Potency, µM (titrated, usually from 28.7 µM), actives largely listed as inhibitors
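Two parasite generations (96 h, 37 C, 5% CO2) of compound exposure in infected erythrocytes (0.05% parasitemia, 2% hematocrit). Luciferase-reporter P. falciparum; decreased luminescence indicates inhibited growth, aimed at apicoplast-acting delayed death.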
SARS PLpro yeast – qHTS of Yeast-based Assay for SARS-CoV PLP. S. cerevisiae expressing SARS-CoV PLpro, growth rescue. AID 485353, 2010. hit rate 0.19% among 330,000. Potency, µM (titrated, usually from 32.9 µM), usual class: activators; calls by dose curve; further: nearly all actives have a fitted effect of over 55% in size
Of the large screens only hits and unclear results are named; the others gave an inactive call. In the library only some 12% were active in any assay of this set; here they are far more common. Unless noted, the call rests on the fitted dose curve; in most records, active means well fitted curve in the direction sought with a large enough effect; inconclusive means small, poorly fitted or top-dose-only effect, or another doubt; inactive means no such curve, though single readings can be large; an effect the other way counts as inactive or inconclusive.

CCCN(CCC)c1nc(N)c(C#N)c(CC#N)c1C#N	Pf growth 96h 13µM (no result: Pf growth 48h)
COc1cc(N/N=C/c2ccc(N(C)C)cc2)ncn1	Pf growth 96h inconclusive
CC1CCN(CCCOc2ccc(Cl)cc2Br)CC1	Sm TGR block inconclusive, Pf growth 96h inconclusive
Cc1cc(NC(=O)CCC(=O)N(Cc2ccccc2)C2(C(=O)NC3CCCCC3)CCCC2)no1	Pf growth 48h 9.3µM, Pf growth 96h inconclusive (no result: Sm TGR block)
O=C(CSc1nc2ccccc2c(=O)n1Cc1ccco1)Nc1cccc(O)c1	Sm TGR block inconclusive, Pf growth 96h 13.1µM
CC1=CC(=C2C=CC(=O)C=C2)C=C(C)N1C	Pf growth 48h 7.4µM, Pf growth 96h 1.9µM
CCOc1ccccc1CNC(=O)CSc1n[nH]c(-c2ccccc2Cl)n1	none (no result: Pf growth 48h, Pf growth 96h, SARS PLpro yeast)
Cn1nnnc1Sc1ncnc2scc(-c3cc4ccccc4o3)c12	Pf growth 48h 4.1µM, Pf growth 96h inconclusive
COc1cccc(NC(=O)CSc2nc3ccccc3c(=O)n2CCCC(=O)NCC2CCCO2)c1 (stereo not drawn)	Pf growth 48h inconclusive, Pf growth 96h 9.3µM
C#CCn1c(S(=O)(=O)Cc2ccc(F)cc2)nc(-c2ccccc2)c1-c1ccccc1	Pf growth 48h inconclusive, Pf growth 96h 8.3µM
Clc1ccc2[nH]c3c(NCCN4CCOCC4)ncnc3c2c1	Pf growth 48h 3.7µM
CC(C)Oc1ccc(S(=O)(=O)N2CCOCC2)cc1NC(=O)C1COc2ccccc2O1 (stereo not drawn)	Pf growth 48h 12µM, Pf growth 96h 12µM
CC(=O)NC(C)C(=O)OCC(=O)Nc1ccc(Br)cc1 (stereo not drawn)	Pf growth 96h inconclusive (no result: Pf growth 48h)
O=C(N/N=C/c1ccc(OC(=O)c2cccs2)cc1)c1ccccn1	none
COc1ccc(C(=O)Nc2ccccc2C(=O)NC(Cc2ccc(O)cc2)C(=O)NNC(=O)c2ccccc2)cc1 (stereo not drawn)	Pf growth 48h 10.4µM
CCOc1ccc(S(=O)(=O)N2CCCCC2)cc1NC(=O)C1CCC1	none
O=C(C1CCC1)N(CCc1ccccc1)Cc1nc2ccccc2c(=O)[nH]1	Pf growth 48h inconclusive
Cc1c(/C=N/NC(=O)CNc2ccccc2)c2ccccn2c1C(=O)c1ccccc1	Pf growth 48h 2.08µM, Pf growth 96h 2.94µM
CCOc1cc(/C=N/NC(=O)c2ccccn2)ccc1OC(=O)c1cccs1	Pf growth 96h 9.3µM, SARS PLpro yeast inconclusive
CCCNC(=O)C1CC(c2ccccc2C(F)(F)F)=NO1 (stereo not drawn)	Pf growth 48h inconclusive
COc1cc2cc(CCCOC(=O)c3ccc(C(F)(F)F)cc3)oc(=O)c2cc1OC	none
Cc1ccc2c(CNC3CCC(C)CC3)c(C(=O)O)n(Cc3cccc(F)c3)c2c1 (stereo not drawn)	none (no result: Pf growth 48h, Pf growth 96h, SARS PLpro yeast)
c1ccc2c(c1)CCOC2CNCCCN1CCCCC1 (stereo not drawn)	Pf growth 48h inconclusive, Pf growth 96h 11.7µM
CCCn1c(=O)c(C(=O)OCC)c(O)c2cc(Br)ccc21	Pf growth 96h inconclusive
CCC(CO)Oc1cc(NCc2ccccc2)c2ncn(C(C)C)c2c1 (stereo not drawn)	none (no result: Sm TGR block, Pf growth 48h, Pf growth 96h)
COc1ccc(NC(=O)CN(C)C(=O)c2cc(S(=O)(=O)N(C)C)ccc2N2CCCC2)cc1	none (no result: SARS PLpro yeast)
CCn1c(SCC(=O)NNC(=O)Cc2ccccc2)nnc1-c1ccncc1	Pf growth 48h 1.5µM, Pf growth 96h 0.33µM
O=C(NC(=S)Nc1ccc(N2CCOCC2)cc1)c1cccs1	Sm TGR block 8.9µM
COC/C=C/C1=CC2=CC(=O)C(C)(OC(=O)c3cnc4ccccc4n3)C(=O)C2=CN1Cc1ccccc1 (stereo not drawn)	Sm TGR block inconclusive, Pf growth 48h inconclusive, Pf growth 96h inconclusive
O=C(CCc1nc2ccccc2c(=O)[nH]1)Nc1cc(Cl)ccc1N1CCCC1	Pf growth 96h inconclusive
C=C(C)C(=O)Nc1cccc(C2=NOC3(C2)C[C@@H](C(N)=O)N(C(=O)/C=C/C=C/C)C3)c1 (stereo partly drawn)	Sm TGR block 8.9µM
Cc1cc(C)nc(-n2nc(C)cc2NC(=O)CNCc2ccccc2)n1	none
c1ccc(-c2nc(NCC3CCCO3)c3oc4ccccc4c3n2)cc1 (stereo not drawn)	Pf growth 96h 15µM (no result: Pf growth 48h)
COc1ccccc1NC(=O)C1=C(C)Nc2nc(SCc3ccccc3F)nn2C1c1cccs1 (stereo not drawn)	none (no result: Pf growth 48h, Pf growth 96h, SARS PLpro yeast)
